From PubChem BioAssay
Ba/F3 V617F tox: lowers viability of Ba/F3 cells expressing EpoR and JAK2V617F | ATP luminescence | inhibition, % at 5.6 µM | 220,000 tested, 1.1% active;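 active = inhibition above the campaign mean plus 3 SD over all tested compounds, cut at about 24% in these data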;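 note: cytokine-independent growth of Ba/F3 cells driven by EpoR plus mutant JAK2; 0% = DMSO-treated cells and 100% = JAK inhibitor I control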
aSyn UTR inh: MLPCN primary screen, SNCA 5' untranslated region. alpha-synuclein 5'UTR reporter, inhibitor activity. inhibition, % (tested at 7.5 µM). 300,000 tested, 0.82% active. AID 1813; in the data active = inhibition above about 60%; inconclusive = no clear call, values can overlap the other calls;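 note: H4 neuroglioblastoma cells stably carrying SNCA 5'UTR luciferase fusion; 0% = DMSO wells and 100% = positive control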
KLF5 inhibitor: suppresses KLF5 promoter-driven expression; inhibition, % at 5 µM; DLD-1 KLF5 promoter-luciferase reporter, luminescence; 290,000 tested, 0.23% active;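 active = inhibition above a per-plate limit of that plate's mean compound inhibition plus 3 SD, cut at about 60% in these data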;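 note: 0% = DMSO wells and 100% = LY294002 at 200 µM; higher means less KLF5 promoter-driven luciferase light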
APP transl inh: APP translation inhibition; SH-SY5Y APP 5'UTR-luciferase reporter, luminescence; inhibition, % at 2 µM; 190,000 tested, 0.82% active; AID 1285;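 active = inhibition above a set limit, derived from the sample mean plus 3 SD, cut at about 45% in these data; inconclusive = one replicate passes the limit while the other fails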
IEC-6 tox-1: kills IEC-6 intestinal cells in KLF5 counter-screen. inhibition, % at 5 µM. AID 1825. 290,000 tested, 0.78% active. IEC-6 cytotoxicity, luminescence viability;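 note: 0% = plate median of test compound wells and 100% = cytotoxic reference compound wells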
BaF3 parental: reduces parental Ba/F3 cell viability, JAK2V617F counter-screen; CellTiter-Glo ATP luminescence; inhibition, % at 5.6 µM; 220,000 tested, 1.1% active; AID 1486;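 active = inhibition above a per-campaign cutoff, the mean inhibition of all tested compounds plus 3 SD, cut at about 27% in these data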;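 note: 0% = DMSO wells and 100% = JAK Inhibitor I control wells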
KLF5 confirm: KLF5 inhibition, confirmation assay; 610 tested, 79% active; DLD-1 KLF5 promoter firefly luciferase reporter, luminescence; inhibition, % at 4 µM; shares compounds with KLF5 inhibitor;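 active = inhibition above a set limit taken from the earlier primary screen, cut at about 63% in these data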;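 note: 0% = DMSO wells and 100% = LY294002 at 200 µM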
IEC-6 tox-2: counter-screen for KLF5 inhibitors: cytotoxicity in rat IEC-6 cells; 610 tested, 56% active; inhibition, % at 4 µM; shares compounds with KLF5 inhibitor; IEC-6 rat intestinal cells, viability luminescence; AID 1905; in the data active = inhibition above about 23%;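 note: cells exposed to compounds for 48 hours before viability read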
IEC-6 cytotox cf: IEC-6 cytotoxicity, confirmation assay | shares compounds with IEC-6 tox-1 | IEC-6 rat intestinal epithelial viability, luminescence | inhibition, % at 5 µM | 1,900 tested, 63% active | AID 1907;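 note: 0% = vehicle and 100% = reference cytotoxic drug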
Numbers without * were called inactive; ? = inconclusive; / = no result given. This is a sample that favours compounds with a hit; in the whole collection about 2.2% have one here. Cut-off read from the data, not from the text of the source, unless noted: active = inhibition above about 22%; inactive = the rest.

SMILES	Ba/F3 V617F tox	aSyn UTR inh	KLF5 inhibitor	APP transl inh	IEC-6 tox-1	BaF3 parental	IEC-6 cytotox cf	others
CC(C)c1ccccc1NC1=NCCCS1	/	5	-14	/	-7	/	/
Cc1c2ccncc2c(C)c2c1[nH]c1ccccc12	84*	114*	4	67*	49*	74*	49*
C/C1=C\[C@@H](C)C/C=C/[C@H]2[C@@H]3O[C@]3(C)[C@@H](C)[C@H]3[C@H](Cc4c[nH]c5ccccc45)NC(=O)[C@]32C(=O)/C=C/C(=O)[C@@H]1O	65*	81*	-7	84*	91*	63*	66*
C[C@]12CCC3C(CCC4=CC(O)CC[C@@]43/C=N/O)C1(O)CCC2C1=CC(=O)OC1 (stereo partly drawn)	/	113*	91*	/	1	/	/	KLF5 confirm=104*;IEC-6 tox-2=-10
Cn1cccc1CN1CCN(C(=O)COc2ccccc2)CC1	-4	-10	-14	-12	-6	1	/
CC(Cc1ccccc1)NC(=O)CCCCC(=O)NC(C)Cc1ccccc1 (stereo not drawn)	/	13	-5	/	-1	/	/
C/C=C(\C)C(=O)N[C@@H](c1ccccc1)[C@@H](O)C(=O)O[C@H]1C[C@@]2(O)[C@@H](OC(=O)c3ccccc3)C3[C@](C)(C(=O)[C@H](OC(C)=O)C(=C1C)C2(C)C)[C@H](O)C[C@H]1OC[C@@]31OC(C)=O (stereo partly drawn)	/	110*	64*	/	88*	/	79*	KLF5 confirm=86*;IEC-6 tox-2=71*
CC(C)CC(NC(=O)CCCNC(=O)CCC(=O)OC1O[C@H]2OC3(C)CC[C@H]4[C@H](C)CCC(C1C)C24OO3)C(=O)O (stereo partly drawn)	/	-2	82*	/	30*	/	23*	KLF5 confirm=82*;IEC-6 tox-2=20
COc1ccc(C2CN(C)CC2C(=O)c2ccc(C)cc2)cc1Cl (stereo not drawn)	4	4	21	10	5	11	/
c1ccc(-c2cc(-c3ccccc3)[n+](-c3ccccc3)c(-c3ccccc3)c2)cc1	99*	-1	39	/	47*	97*	47*
CN1C2CCC1/C(=C/c1ccccn1)C(=O)/C2=C\c1ccccn1	100*	/	9	95*	59*	103*	95*
C[C@H]1[C@H](OC(=O)CCC(=O)NCc2ccc(C(=O)O)cc2)O[C@@H]2O[C@@]3(C)CC[C@H]4[C@H](C)CC[C@@H]1C24OO3	/	0	80*	/	24*	/	21	KLF5 confirm=84*;IEC-6 tox-2=26*
O=C(c1cccc(C(F)(F)F)c1)N1C[C@H]2C[C@@H](C1)c1cccc(=O)n1C2	/	4	19	/	-2	/	/
COc1ccccc1Cn1c(SCC(=O)C(C)(C)C)nc2cc(C(=O)N3CCC4(CC3)OCCO4)ccc2c1=O	-2	-30	2	-10	-2	1	/
COC(=O)C(Cc1ccc(N(CCCl)CCCl)cc1)N=Cc1ccccc1O (stereo not drawn)	/	27	-12	/	90*	/	78*
C/C=C(\C)C(=O)N[C@@H](c1ccccc1)[C@@H](O)C(=O)O[C@H]1C[C@@]2(O)[C@@H](OC(=O)c3ccccc3)C3[C@](C)(C(=O)[C@H](OC(C)=O)C(=C1C)C2(C)C)[C@@H](O)C[C@H]1OC[C@@]31OC(C)=O (stereo partly drawn)	/	104*	64*	/	88*	/	72*	KLF5 confirm=88*;IEC-6 tox-2=78*
COC(=O)C1=C(c2cc3ccccc3s2)C[C@@H]2CC[C@H]1N2C(=O)NCc1ccco1	/	12	/	/	/	/	/
O=C(Nc1ccc(Cl)cc1)Nc1nccs1	85*	-47	24	60*	68*	79*	60*
CC1N=C(c2ccccc2Cl)c2cc(Br)ccc2NC1=O (stereo not drawn)	/	24	-2	/	1	/	/
O=c1[nH]c(=O)n(Cc2ccco2)c(O)c1C=NCCN1CCNCC1	-4	-9	4	/	-4	-2	/
C=CCn1c(O)c(C(C)=NCc2cc(OC)cc(OC)c2)c(=O)[nH]c1=O	45*	38	-5	26	28*	28*	34*
NC1C2CN3CCN(C2)CC1(c1ccccc1)C3 (stereo not drawn)	-2	2	-19	/	0	-3	/
CC(=O)O[C@@]12CO[C@@H]1C[C@@H](O)[C@@]1(C)C(=O)[C@H](O)C3=C(C)[C@@H](OC(=O)[C@H](O)[C@@H](NC(=O)c4ccccc4)c4ccccc4)C[C@@](O)([C@@H](OC(=O)c4ccccc4)C12)C3(C)C (stereo partly drawn)	/	113*	76*	/	90*	/	81*	KLF5 confirm=87*;IEC-6 tox-2=72*
C[n+]1c(-c2ccccc2)c2cc(N)ccc2c2ccc(N)cc21	/	52	108*	/	-1	/	/	KLF5 confirm=86*;IEC-6 tox-2=-9
CC1=NCCc2c1[nH]c1ccccc21	-1	-16	-4	1	4	-1	/
SMILES	Ba/F3 V617F tox	aSyn UTR inh	KLF5 inhibitor	APP transl inh	IEC-6 tox-1	BaF3 parental	IEC-6 cytotox cf	others
COc1ccc(CCNCc2ccccc2F)cc1OC	-4	-7	-38	37	1	2	/
Nc1cc(Cl)c2nonc2c1[N+](=O)[O-]	47*	/	14	96*	69*	2	30*
Cc1ccc(NC(=O)[C@@H](NC(=O)N2C[C@H]3C[C@@H](C2)c2cccc(=O)n2C3)C(C)C)cc1	/	-5	-4	/	0	/	/
CC/C=C/CC(=O)N[C@@H](c1ccccc1)[C@@H](O)C(=O)O[C@H]1C[C@@]2(O)[C@@H](OC(=O)c3ccccc3)C3[C@](C)(C(=O)[C@H](OC(C)=O)C(=C1C)C2(C)C)[C@@H](O)C[C@H]1OC[C@@]31OC(C)=O (stereo partly drawn)	/	77*	49	/	92*	/	86*
Cc1cccc(-n2c(O)c(/C=C/C=Nc3ccccc3)c(=O)[nH]c2=O)c1	-1	6	-1	13	-4	7	/
CCCCN=C[C@]12CCC(O)CC1(O)CCC1[C@@H]2CC[C@]2(C)[C@H](C3C=CC(=O)O3)CCC12O (stereo partly drawn)	/	96*	106*	/	-3	/	/	KLF5 confirm=105*;IEC-6 tox-2=-1
CN1CCN(c2ncnc3nc[nH]c23)CC1	-2	6	13	6	-3	2	/
